Source: PubChem (Broad Institute)
miR122 inh = raises miR-122 sensor activity in Huh7 cells; Huh7 psiCHECK-miR122 Renilla luciferase sensor, 48 h; activation, % at 12.5 µM; 340,000 compounds, 0.14% hits;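 active = mean activation of 30% or more, with every replicate also reaching 30%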;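 note: 0% = median of neutral control wells and 100% = median of positive control wells; higher luciferase signal means stronger suppression of miR-122 activity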
The depositor's hits bear a star. The full list was thinned out, with hits kept by preference.

SMILES | miR122 inh
COc1cccc(-c2cnc3c(c2)C(=O)N([C@@H](C)CO)C[C@@H](C)[C@@H](CN(C)C(=O)CC2CC2)O3)c1 | 1
COc1ccccc1NS(=O)(=O)c1cc(Cl)ccc1OC | -91
CCCNC(=O)N1[C@H](CNC(=O)c2ccc(F)cc2)[C@H](c2ccccc2)[C@@H]1CO | 42*
C[C@H](CO)N1C[C@H](C)[C@H](CN(C)C(=O)c2ccccc2)Oc2cc(/C=C/c3ccccc3)ccc2S1(=O)=O | -4
Cc1sc2ncnc(N/N=C/c3ccccc3O)c2c1C | 37*
O=C(c1cc([N+](=O)[O-])ccc1N1CCOCC1)N1CCN(c2ccccc2)CC1 | -90
CCCC(=O)Nc1ccc2c(c1)OC[C@@H](C)N(C(C)=O)C[C@@H](C)[C@H](OC)CN(C)C2=O | 1
C[C@H]1CN([C@@H](C)CO)S(=O)(=O)c2ccc(-c3ccccc3)cc2O[C@@H]1CN(C)C(=O)CN(C)C | -6
C/C=C/c1ccc2c(c1)O[C@H](CN(C)C(=O)Nc1ccc(OC)cc1)[C@H](C)CN([C@H](C)CO)S2(=O)=O | 0
C[C@H](CO)N1C[C@H](C)[C@H](CN(C)C(=O)Nc2ccccc2F)Oc2cc(-c3cccc(C#N)c3)ccc2S1(=O)=O | 4
Cc1ccc(C)c(S(=O)(=O)Nc2cc3c4c(c2)CC(=O)N4CCC3)c1 | -163
Cc1cc(C)cc(OCC(O)CN2CCC(CN3C(=O)c4cccc5cccc(c45)C3=O)CC2)c1 (stereo not drawn) | 67*
C[C@H](CO)N1C[C@H](C)[C@H](CN(C)Cc2cncnc2)Oc2cc(-c3ccccc3)ccc2S1(=O)=O | 2
C/C=C/c1ccc2c(c1)O[C@H](CN(C)Cc1ccccc1F)[C@@H](C)CN([C@H](C)CO)S2(=O)=O | -17
CO[C@@H]1CN(C)C(=O)c2ccc(NC(=O)c3ccccc3)cc2OC[C@H](C)N(C)C[C@H]1C | -3
C[C@@H]1CN([C@H](C)CO)C(=O)c2cc(-c3cccnc3)cnc2O[C@H]1CN(C)Cc1ccc(Oc2ccccc2)cc1 | 0
CC(=O)N(C)C[C@@H]1Oc2cc(/C=C/c3ccccc3)ccc2S(=O)(=O)N([C@H](C)CO)C[C@H]1C | -8
CCCC#Cc1ccc2c(c1)O[C@H](CN(C)C(=O)c1cccnc1)[C@@H](C)CN([C@@H](C)CO)S2(=O)=O | 6
CCN(C[C@@H]1[C@@H](c2ccccc2)[C@@H](CO)N1C(=O)COC)S(C)(=O)=O | -92
CCOC(=O)/C(=C\C=C1/Sc2ccccc2N1CC)C(C)=O | 52*
CC(C)CC#Cc1cnc2c(c1)C(=O)N([C@@H](C)CO)C[C@@H](C)[C@H](CN(C)CC1CCOCC1)O2 | 4
COc1cccc(NC(=O)N(C)C[C@H]2Oc3ncc(C#Cc4ccccc4)cc3C(=O)N([C@@H](C)CO)C[C@@H]2C)c1 | -3
CN1C(=O)c2cc(NC(=O)c3ccc(C(F)(F)F)cc3)ccc2OC[C@@H]2O[C@H](CC(=O)NC3Cc4ccccc4C3)CC[C@H]21 | 37*
CCC(=O)Nc1ccc2c(c1)OC[C@H](C)N(C(=O)c1ccccn1)C[C@@H](C)[C@@H](OC)CN(C)C2=O | -4
CCN(CC)c1ccc(NC(=O)c2ccccn2)cc1S(=O)(=O)Nc1ccccc1OC | -125
SMILES | miR122 inh
Cc1ccc(OCC(O)Cn2c(=N)n(Cc3ccccc3)c3ccccc32)cc1 (stereo not drawn) | 90*
Cc1nn(C)cc1NC(=O)C[C@@H]1CC[C@@H]2[C@@H](COc3ccc(NC(=O)Nc4cccc(Cl)c4)cc3C(=O)N2C)O1 | 48*
COCC#Cc1cnc2c(c1)C(=O)N([C@H](C)CO)C[C@@H](C)[C@@H](CN(C)S(=O)(=O)c1cccc(OC)c1)O2 | 6
COCC#Cc1ccc2c(c1)O[C@H](CN(C)C(=O)C1CCCCC1)[C@H](C)CN([C@H](C)CO)S2(=O)=O | -12
C[C@H]1CN([C@@H](C)CO)C(=O)Cc2cc(NC(=O)Nc3ccc(C(F)(F)F)cc3)ccc2O[C@H]1CN(C)S(=O)(=O)c1ccc(F)cc1 | -99
CCc1ccc(-c2cc(C(=O)NCc3ccccn3)c3ccccc3n2)cc1 | -148
C[C@H](CO)N1C[C@H](C)[C@H](CN(C)C(=O)CN(C)C)Oc2cc(C#CCN(C)C)ccc2S1(=O)=O | 3
CO[C@@H]1CN(C)C(=O)c2cc(NC(=O)NC(C)C)ccc2OC[C@@H](C)N(C(=O)NC(C)C)C[C@@H]1C | 0
Cc1cc(NS(=O)(=O)c2ccc(NC(=O)C(CC(C)C)N3C(=O)c4ccccc4C3=O)cc2)nc(C)n1 (stereo not drawn) | 35*
CCC(=O)N(C)C[C@H]1Oc2ncc(C#C[C@H](C)O)cc2C(=O)N([C@@H](C)CO)C[C@@H]1C | -1
C[C@H](CO)N1C[C@H](C)[C@@H](CN(C)S(=O)(=O)c2ccccc2)Oc2ncc(C#CC3(O)CCCC3)cc2C1=O | 3
CCC(=O)N(C)C[C@@H]1Oc2ncc(C#Cc3ccccc3OC)cc2C(=O)N([C@@H](C)CO)C[C@H]1C | 3
COc1ccc(-c2ccc3c(c2)O[C@H](CN(C)C(=O)Nc2ccccc2F)[C@H](C)CN([C@@H](C)CO)S3(=O)=O)cc1 | 32*
C[C@H](CO)N1C[C@H](C)[C@H](CN(C)S(=O)(=O)c2ccc(F)cc2)Oc2ncc(-c3cccc(C(=O)N(C)C)c3)cc2C1=O | 3
C[C@@H]1CN([C@@H](C)CO)C(=O)c2cc(-c3cccc(C#N)c3)cnc2O[C@H]1CN(C)Cc1ccccc1 | 7
C[C@H](CO)N1C[C@H](C)[C@@H](CN(C)C(=O)c2ccccn2)Oc2ncc(C#Cc3ccccc3)cc2C1=O | 2
COc1ccccc1C(=O)Nc1ccc2c(c1)C(=O)N(C)[C@H]1CC[C@H](CC(=O)NCc3ccc(Cl)c(Cl)c3)O[C@H]1CO2 | -308
COc1cccc(C(=O)Nc2ccc3c(c2)C(=O)N(C)[C@H]2CC[C@H](CC(=O)NCc4ccc(F)cc4)O[C@@H]2CO3)c1 | 53*
CC(C)(C)NS(=O)(=O)c1ccc2[nH]c3c(c2c1)CCCCC3 | -108
CCCC#Cc1ccc2c(c1)O[C@H](CN(C)C(=O)NCCC)[C@@H](C)CN([C@H](C)CO)S2(=O)=O | -32
CN1C(=O)c2cc(NC(=O)c3cccs3)ccc2OC[C@H]2O[C@H](CC(=O)NCC(F)(F)F)CC[C@H]21 | 50*
COc1ccc(NS(=O)(=O)c2cc(NC(=O)COc3ccc(OC)cc3)ccc2N2CCOCC2)cc1 | -110
CCCNC(=O)N1C[C@@H](C)[C@@H](OC)CN(C)C(=O)c2cc(NS(=O)(=O)CC)ccc2OC[C@H]1C | -2
C[C@@H]1CN([C@@H](C)CO)C(=O)c2cc(C#CC3(O)CCCC3)cnc2O[C@@H]1CN(C)S(C)(=O)=O | 7
C[C@@H]1CN([C@@H](C)CO)S(=O)(=O)c2ccc(C#CCN(C)C)cc2O[C@H]1CN(C)C(=O)CN(C)C | 0
SMILES | miR122 inh
C[C@@H]1CN([C@@H](C)CO)S(=O)(=O)c2ccc(Br)cc2O[C@H]1CN(C)C(=O)CC1CC1 | 5
C[C@@H]1CN([C@@H](C)CO)S(=O)(=O)c2ccc(Br)cc2O[C@@H]1CN(C)S(=O)(=O)c1cn(C)cn1 | 9
CC(C)CC#Cc1cnc2c(c1)C(=O)N([C@H](C)CO)C[C@@H](C)[C@H](CN(C)S(=O)(=O)c1ccccc1)O2 | 4
COC(=O)C1=C(C)N=C2SC(C#N)=C(N)N2C1c1cc(OC)c(OC)c(OC)c1 (stereo not drawn) | 38*
C[C@H](CO)N1C[C@H](C)[C@@H](CN(C)Cc2ccc(C(F)(F)F)cc2)Oc2c(NC(=O)C3CCCCC3)cccc2C1=O | -122
COCC(=O)N(C)C[C@@H]1Oc2cc(C#CC3CC3)ccc2S(=O)(=O)N([C@@H](C)CO)C[C@H]1C | -1
C[C@@H]1CN([C@@H](C)CO)S(=O)(=O)c2ccc(C#Cc3ccncc3)cc2O[C@@H]1CN(C)C(=O)C1CCOCC1 | 33*
C[C@H](CO)N1C[C@H](C)[C@H](CN(C)Cc2ccc(-c3ccccc3)cc2)Oc2cc(C#C[C@@H](C)O)ccc2S1(=O)=O | 41*
